# Screening data from PubChem.
# AmpC inh det: AmpC beta-lactamase inhibition, detergent assay. 71,000 tested, 0.09% active. P00811. Potency, µM (titrated, usually from 28.7 µM), for inactives: top-dose activity change, negative = inhibition. purified AmpC, nitrocefin hydrolysis with detergent; active = well fitted curve in the direction sought with a large enough effect; inconclusive = small, poorly fitted or top-dose-only effect; also: % is scaled to controls: 0 for no effect and ±100 for the full control effect
# Target sequence (P00811 whole entry, looked up): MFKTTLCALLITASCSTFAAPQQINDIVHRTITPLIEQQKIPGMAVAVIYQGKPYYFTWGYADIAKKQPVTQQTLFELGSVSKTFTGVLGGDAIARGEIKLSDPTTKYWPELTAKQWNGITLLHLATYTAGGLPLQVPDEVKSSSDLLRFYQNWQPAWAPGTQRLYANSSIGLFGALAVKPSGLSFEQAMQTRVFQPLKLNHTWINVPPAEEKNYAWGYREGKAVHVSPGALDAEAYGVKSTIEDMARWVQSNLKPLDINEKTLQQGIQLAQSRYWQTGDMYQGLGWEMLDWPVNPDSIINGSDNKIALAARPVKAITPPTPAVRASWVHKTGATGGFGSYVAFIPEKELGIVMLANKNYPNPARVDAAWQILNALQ
#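 E. coli AmpC (5.3 nM) in 20 mM phosphate pH 7.0 with 0.01% Triton X-100, preincubated 15 min RT with compound; nitrocefin (2 uL of 800 uM stock) hydrolysis followed by 480 nm absorbance every 20 s over 4 min.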
# SmPrx2 inh: inhibitors of Schistosoma mansoni peroxiredoxin 2 | S. mansoni Prx2 activity coupled to TGR/GSH (TGR is thioredoxin glutathione reductase), NADPH fluorescence loss, qHTS | Potency, µM | 65,000 tested, 0.07% active | AID 448
#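 Enzyme mix: 100 uM NADPH, 25 nM TGR, 700 uM GSH, 50 nM Prx2 in 100 mM phosphate pH 7.4, 10 mM EDTA, 0.01% Tween-20. 15 min RT with compound; NADPH/GSH added, H2O2 starts reaction; NADPH fluorescence read 8 min.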
# AmpC inh no det: AmpC beta-lactamase inhibition, detergent-free assay; P00811; AmpC nitrocefin hydrolysis, absorbance 480 nm, no detergent; Potency, µM (top dose mostly 28.7 µM), for the others: top-dose activity change, negative = inhibition; 71,000 tested, 1.8% active; AID 585; also: % of control where 0% means no effect
#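 AmpC, 20 mM phosphate pH 7.0; 15 min cpd preinc, RT; start with nitrocefin (800 uM stock); A480 kinetic read, 20 s intervals, 4 min. No-enzyme wells = negative control.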
# LT uptake inh: inhibitors of anthrax lethal toxin internalization | Cells, anthrax lethal toxin internalization, FRET ratio (460/530) | Potency, µM (top dose mostly 40 µM), for the others: top-dose activity change, negative = inhibition, actives largely listed as inhibitors | 70,000 tested, 0.67% active; also: % is scaled to controls: 0 for no effect and ±100 for the full control effect; nearly all actives have a fitted effect of over 50% in size
# Starred values were filed as active, the others as inactive; ? = inconclusive; . = no result shown; [ ] = remark or other dose. Most compounds without a hit are left out; they make up all but 2.6% or so of the library. Unless noted, calls follow the shape of the full dose curve. Potency is read from the fitted curve at half-maximal effect.
SMILES,AmpC inh det,SmPrx2 inh,AmpC inh no det,LT uptake inh
c1ncc(-c2ccc3c(c2)OCO3)c(NCCc2cnc[nH]2)n1,7.8%,>57,-7.0%,-7.2%
COc1ccc(S(=O)(=O)N(CCCN2CCCC2=O)Cc2cc3cc(C)c(C)cc3[nH]c2=O)cc1,-2.4%,58.2*,155.8%,16.1%
CNC(=O)C1(CC(C)C)C=CCN1C(=O)c1ccccc1 (stereo not given),13.5%,.,8.5%,-15.3%
C[C@H]1[C@H](C)CC[C@@]2(C(=O)O)CC[C@]3(C)C(=CC[C@@H]4[C@@]5(C)CC[C@H](O)C(C)(C)[C@@H]5CC[C@@]43C)[C@@H]12,-1.2%,>57,1.1%,7.94µM*
OCCNc1ncnc2nc[nH]c12,-3.3%[5.75 µM],>57,-3.4%[5.75 µM],-4.9%[8 µM]
Cn1cccc1C(=O)N1CCC2(CCCN(c3ccc(-c4ccccc4)cc3)C2)CC1,3.0%,>57,108.9%,-18.8%
Cc1ccccc1-c1nc(CN2CCC(C(=O)NCCCN3CC(C)CC(C)C3)CC2)c(C)o1 (stereo not given),-3.3%,>57,34.0%,2.51µM*
ClCCl,4.3%,.,-7.3%,-0.2%
Cc1cccc(C)c1OCC(O)Cn1ccnc1C (stereo not given),2.0%,>57,3.98µM*[single pt active],-8.2%
COc1cccc(C2CC(c3ccccc3Cl)Nc3nc(N)nn32)c1 (stereo not given),-3.1%,>57,64.0%,-7.6%
CC(=O)NCc1ccc(-c2csc(N)n2)s1,13.5%,>57,-11.5%,10µM*
O=C(C1=C(O)C(=O)N(Cc2ccccc2)C1c1ccncc1)c1ccco1 (stereo not given),-2.3%,>57,-0.2%,1.0%
CCC(C)N(CCNC(=O)CC1Oc2ccccc2NC1=O)C1CCCCC1 (stereo not given),7.2%,>57,3.98µM*[single pt active],-19.2%
CCCCN(CC)CCNC(=O)c1cc2c(=O)n(C)c3ccccc3c2n1C,10.4%,>57,3.98µM*[single pt active],5.01µM*
Cn1cccc1C(=O)N1CCC[C@@]2(CCN(c3ncccn3)C2)C1,2.2%,>57,21.8%,-1.5%
CNC(=O)[C@]1(C)C[C@H]1[C@H](NC(=O)[C@]1(C)C[C@H]1[C@H](NC(=O)OCc1ccccc1)c1ccccc1)c1ccccc1,11.7%,.,19.9%,-13.5%
O=C(Cn1nc(Cc2cccnc2)c2ccccc2c1=O)N1CCC2(CC1)OCCO2,0.7%,>57,-5.5%,11.3%
COc1cc(-c2nc(-c3ccc(Br)o3)no2)cc(OC)c1OC,14.5%,>57,3.98µM*[single pt active],-23.6%
C[C@@]12CCC(=O)C=C1CC[C@H]1[C@H]3CC[C@](O)(C(=O)CO)[C@]3(C)CC[C@@H]12,-4.6%,>57,15.2%,13.3%
CCOCC(=O)Nc1ccc2c(c1)OCCO2,-2.8%,>57,10.5%,-5.0%
COc1cccc(C(=O)Nc2ccc(C)cc2)c1,1.9%,>57,-15.1%,-17.4%
CCCc1cc(C(=O)Nc2ccc(C)cc2)no1,16.3%,>57,3.98µM*[single pt active],?
Nc1nc(CC(=O)O)cs1,8.7%,.,-14.2%,0.4%
c1ccc(-c2ccc(N3CC4(CCNCC4)C3)cc2)cc1,-2.8%,>57,82.1%,12.6µM*
COC(=O)CS(=O)(=O)c1nnc([C@H](Cc2ccccc2)NC(=O)OC(C)(C)C)o1,3.98µM*,?,?,.
SMILES,AmpC inh det,SmPrx2 inh,AmpC inh no det,LT uptake inh
CC1=CC(=O)NS(=O)(=O)O1,7.5%,.,-5.2%,-7.7%
CC(C)COC(=O)c1nnsc1NC(=O)Nc1ccccc1,-1.7%,>57,15.8µM*[single pt active],-27.4%
N#CCCn1c(=O)c(-c2ccc(Cl)cc2)nc2cnc(OCc3ccccc3)nc21,0.8%,>57,4.8%,?
COc1cccc(Cn2nnc(C(=O)Nc3ccc(C)cc3)c2N)c1,12.1%,>57,3.98µM*[single pt active],1.2%
COC(=O)c1cc(-c2ccc(OC)c(OC)c2)n[nH]1,-2.5%,>57,3.3%,-12.6%
CNc1nc(Nc2ccc(C(C)=O)cc2)nc(OC(C(F)(F)F)C(F)(F)F)n1,2.0%,>57,38.0%,10µM*
CCOc1ccc(-c2nc(-c3ccc(OC)c(OC)c3)no2)cc1OCC,-1.7%,>57,25.1%,.
